# Data as given in PubChem BioAssay (NCI).
# The panel holds about 83,000 compounds, 20% with a hit somewhere; the sample as a whole holds those more often.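 Method: cells in 96-well plates; compound added at one concentration; 48 h incubation; percent growth measured; values under 10 scored active.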 Values without a mark were called inactive. Active and inactive are the calls of the source.
# Columns and labels:
# Experiment in all cases: NCI-60 one-dose screen, 48 h (100 = growth as untreated, 0 = no growth, -100 = all killed)
# Conditions in all cases: 10 µM unless noted
# [1] = test system: NCI-H23 lung
# [2] = test system: NCI-H226 lung
# [3] = test system: NCI-H322M lung
# [4] = test system: NCI-H460 lung
# [5] = test system: NCI-H522 lung
# [6] = test system: A549/ATCC NSCLC
# [7] = test system: 786-0 renal
# [8] = test system: COLO 205 colon
# [9] = test system: DU-145 prostate
# [10] = test system: K-562 leukemia
# [11] = test system: MALME-3M melanoma
# [12] = test system: MDA-MB-231 breast
# [13] = test system: RXF 393 renal
# [14] = test system: SF-268 CNS
# [15] = test system: SF-295 CNS
# [16] = test system: SF-539 CNS
# [17] = test system: UACC-257 melanoma
# [18] = test system: M14 melanoma
# [19] = test system: HOP-62 NSCLC
# [20] = test system: HOP-92 NSCLC
SMILES,growth [1],growth [2],growth [3] [%],growth [4],growth [5],growth [6],growth [7],growth [8],growth [9] [%],growth [10],growth [11],growth [12],growth [13],growth [14] [%],growth [15],growth [16],growth [17],growth [18],growth [19],growth [20]
C=C1CC[C@@H]2[C@]3(C)COC(c4cn[nH]c4-c4cccc(Cl)c4)O[C@@H]3CC[C@@]2(C)[C@@H]1C/C=C1/C(=O)OCC1O (stereo not given in full),-79.8% (active),-91.1% (active),37.9,-3.88% (active),-60% (active),-19.2% (active),-92.7% (active),-35% (active),25.5,5% (active),-50.7% (active),-52.7% (active),-91% (active),34.3,-32.8% (active),-89.8% (active),-33.1% (active),-73.4% (active),,
CNC(=O)c1cc(Oc2ccc3nc(NC(=O)Nc4cccc(OC(F)(F)F)c4)sc3c2)ccn1,6.71% (active),-24.5% (active),,29.9%,26.6%,35.2%,-50.7% (active),68.2%,36.8,47.1%,-25.2% (active),,-40.1% (active),11.8,-18.9% (active),-57.8% (active),47.9%,44.8%,-71.7% (active),-63% (active)
Cc1ccc(-n2c(-c3cc4ccccc4nc3Cl)noc2=O)cc1,87.7%,77.7%,92.5,,62.7%,85.7%,91.3%,103%,105,30.6%,93.3%,63.6%,92.4%,86.7,76.1%,84%,95%,72.7%,,
O=C(CCN1C(=O)/C(=C/c2ccc(F)cc2)SC1=S)N1CCOCC1,67.9%,74.2%,,68.6%,-79% (active),81.5%,67.1%,75%,35.8,43%,46.1%,60.9%,47.7%,86.7,104%,68.6%,52%,57.1%,109%,
CC(C)C(C(=O)O)n1c(O)c(/C=C2/C=c3cc4c(cc3=NC2=O)OCO4)sc1=S (stereo not given),98.4%,101%,,114%,99.4%,110%,105%,115%,115,109%,98.4%,99.2%,116%,111,102%,104%,107%,103%,115%,
CC(C)CSc1nc(NCCc2c[nH]c3ccccc23)c(C#N)c(-c2ccc(F)cc2)n1,72.9%,44.9%,,11.6%,62.4%,51.2%,67.9%,31.6%,58.6,18.9%,73%,40.8%,26.1%,51.9,46.7%,47.9%,81%,62.7%,34.9%,50.9%
COc1ccc(/C=C/c2nc3ccccc3c(=O)n2CC(=O)Nc2ccc(Cl)cc2)cc1,60.7%,30.4%,88.8,22.6%,64.1%,23%,27.5%,74.6%,65.9,66.6%,76.3%,48.8%,48.5%,61.4,53%,-13% (active),92.3%,77.8%,,
Cn1cc(-c2nnc(N)nc2-c2c[nH]c3ccc(Br)cc23)c2cc(Br)cnc21,,74%,71.5,62.1%,6.2% (active),59.5%,46.2%,66.6%,75.8,26.7%,69%,55.8%,17.1%,71.3,63.5%,63.6%,83.4%,57.2%,70.7%,43.4%
COc1ccc2oc(=O)c(C3(C)NC(=O)c4c(/C=C/C(=O)OC(C)(C)C)cccc4N3)cc2c1 (stereo not given),,44.7%,66.9,47.2%,27.8%,27.3%,66.7%,44.9%,69.5,25.5%,40.5%,49.1%,40.3%,58.1,39.3%,67.6%,32.6%,48.7%,61%,32.9%
COc1cc(-c2nc3cc(Cl)c(Cl)cc3[nH]2)ccc1OCc1nnc(-c2cccs2)o1,,54.7%,75.3,38.8%,51.8%,11.7%,85.8%,81.9%,34.7,54%,18.1%,17.9%,-2.12% (active),68.5,31.9%,104%,61.2%,41.8%,77.8%,69%
CCOC(=O)C1=C(N)N(c2ccccc2)C2=C(C(=O)CC(C)(C)C2)C1c1ccc(N2CCOCC2)cc1 (stereo not given),,89.8%,99.1,106%,89.4%,103%,87.7%,108%,111,96.9%,112%,104%,91.2%,97.4,98.9%,93%,109%,101%,102%,87.7%
N/C(=N\N=C\c1ccc([N+](=O)[O-])cc1)c1c(N)nc(=S)[nH]c1-c1ccc(Cl)cc1Cl,90.2%,82.1%,,114%,78.5%,101%,54.1%,115%,115,95%,73%,77.5%,73.1%,94.9,52.4%,74.7%,104%,102%,,2.04% (active)
Clc1ccc(-c2ccc(OCCCN3CCN(c4ccncc4)CC3)cc2)cc1,50.7%,62.5%,,-6.61% (active),67.8%,59.1%,56.4%,-77.8% (active),69.1,-45.6% (active),84.2%,33.1%,15.3%,75.9,40.6%,30%,90.2%,-54.6% (active),,15.9%
COc1cc2oc(-c3cccc(C(=O)Nc4ccc(Cl)cc4)c3)cc(=O)c2c(OCCNC(=O)[C@H](CO)NC(=O)OC(C)(C)C)c1OC,,42%,35.4,9.69% (active),6.54% (active),23.8%,32.4%,-43.4% (active),32.2,11.3%,20%,2.74% (active),-25.7% (active),41.4,-16.4% (active),-54.2% (active),-41.7% (active),-7.57% (active),55.1%,-2.01% (active)
Cc1ccc(-c2nc(C#N)c(S(=O)(=O)N3CCN(S(=O)(=O)c4ccc(Cl)cc4)CC3)o2)cc1,,87.6%,97.1,99.6%,71.2%,94.3%,49.1%,124%,97.4,56.9%,79.1%,90.9%,56.6%,75.8,110%,70.5%,89.5%,91.5%,63%,94.6%
COC(=O)/C=C/c1cccc2c1C(=O)NC(C)(c1cc3ccccc3oc1=O)N2 (stereo not given),,63.1%,93.7,44.5%,62%,67.9%,58.9%,63.1%,62.7,56.6%,58.7%,76.3%,58.9%,82.3,84.9%,73.2%,77.7%,41.7%,72.4%,50.7%
